“And” between values parts separate entries of the source, which are not always exact repeats. Identical values can stand only once. Inconclusive results are not listed. Where a call stands in place of a potency, no number is given. The source made the active and inactive calls. Unless noted, calls follow the shape of the dose curve; as a rule, active = well fitted curve in the direction sought with a large enough effect; inconclusive = small, poorly fitted or top-dose-only effect, or another doubt; inactive = no such curve, though single readings can be large; an effect the other way counts as inactive or inconclusive.
Assays:
[1] = target: Alpha-galactosidase A (Homo sapiens) (UniProt P06280); assay: Counterscreen for Glucocerebrosidase Inhibitors: qHTS Assay for Human alpha-Galactosidase at pH 4.5 (AID 992)
Sequence of Alpha-galactosidase A (Homo sapiens) (P06280 whole entry, looked up): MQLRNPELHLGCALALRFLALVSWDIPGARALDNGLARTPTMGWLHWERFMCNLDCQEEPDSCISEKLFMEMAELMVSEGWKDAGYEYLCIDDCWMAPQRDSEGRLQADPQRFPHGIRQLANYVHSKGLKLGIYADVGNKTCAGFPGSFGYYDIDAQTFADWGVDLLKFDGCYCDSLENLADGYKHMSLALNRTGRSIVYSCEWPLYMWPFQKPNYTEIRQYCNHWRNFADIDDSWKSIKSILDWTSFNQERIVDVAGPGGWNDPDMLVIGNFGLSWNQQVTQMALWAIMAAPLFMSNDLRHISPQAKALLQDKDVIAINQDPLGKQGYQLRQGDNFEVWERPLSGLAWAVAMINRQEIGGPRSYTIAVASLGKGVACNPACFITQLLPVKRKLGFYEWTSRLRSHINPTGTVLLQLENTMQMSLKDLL
Summary of the method: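 Citrate buffer pH 4.5, Tween-20 0.005%. Enzyme 2 nM, substrate 80 uM, 20 min RT. Stop pH 10. Fluorescence Ex 365/Em 440. AC50 by Hill fit.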

[2] = target: alpha-glucosidase (Oryza sativa, rice) (UniProt Q653V4); assay: Counterscreen for Glucocerebrosidase Inhibitors: qHTS Assay for Rice alpha-Glucosidase at pH 5.0 (AID 997)
Summary of the method: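 Endpoint fluorogenic assay at pH 5.0: compounds (0.7 nM to 77 uM) titrated against 4 nM rice enzyme and 400 uM 4-MU-alpha-glucoside for 20 min at room temperature; NaOH/glycine stop, read ex 365/em 440 nm, Hill-fitted AC50.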

[3] = target: DNA repair nuclease/redox regulator APEX1 (Homo sapiens) (UniProt P27695); assay: qHTS Validation Assay for Inhibitors of the Human Apurinic/apyrimidinic Endonuclease 1 (APE1) (AID 1705;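 also: TAMRA fluorescence gain over two minutes as APE1 cuts a quenched THF abasic duplex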)
Sequence of DNA repair nuclease/redox regulator APEX1 (Homo sapiens) (P27695 whole entry, looked up): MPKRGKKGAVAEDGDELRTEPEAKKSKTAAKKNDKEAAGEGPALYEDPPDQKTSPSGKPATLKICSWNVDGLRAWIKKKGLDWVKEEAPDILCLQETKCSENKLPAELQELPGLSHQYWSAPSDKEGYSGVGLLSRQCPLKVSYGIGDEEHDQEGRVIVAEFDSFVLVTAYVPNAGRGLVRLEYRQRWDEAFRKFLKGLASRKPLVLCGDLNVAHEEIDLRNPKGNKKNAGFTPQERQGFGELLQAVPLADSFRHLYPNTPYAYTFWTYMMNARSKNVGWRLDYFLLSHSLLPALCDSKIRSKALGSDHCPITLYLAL
Summary of the method: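 qHTS, 1536-well. APE1 + cpd 15 min RT → 50 nM TAMRA/BHQ-2 THF-abasic dsDNA substrate → kinetic fluorescence, 3 reads/60 s; delta(read3−read1) = reaction progress. No-enzyme buffer = negative control.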

[4] = target: Endonuclease 4 (Escherichia coli (strain K12)) (UniProt P0A6C1); assay: Counterscreen for APE1 Inhibitors: qHTS Validation Assay for Inhibitors of Endonuclease IV (AID 1708)
Summary of the method: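 The reaction buffer contained 50 mM Tris-HCl pH 7.5, 50 mM NaCl, 2 mM MgCl2, 1 mM DTT and 0.01% Tween-20. Incision of a 50 nM fluorophore/quencher THF substrate by 2 nM enzyme was measured kinetically.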

[5] = qHTS for differential inhibitors of proliferation of Plasmodium falciparum line 7G8 (AID 1815);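 also: parasite growth measured after three days of incubation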; also: potency is read from the fitted curve at half-maximal effect
[6] = qHTS for differential inhibitors of proliferation of Plasmodium falciparum line GB4 (AID 1816); conditions: Potency: Plasmodium falciparum GB4 proliferation inhibition;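 also: parasite growth measured after 72 h incubation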; also: potency is read from the fitted curve at half-maximal effect
[7] = qHTS for differential inhibitors of proliferation of Plasmodium falciparum line 3D7 (AID 1876); also: potency is read from the fitted curve at half-maximal effect
[8] = qHTS for differential inhibitors of proliferation of Plasmodium falciparum line D10 (AID 1877);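 also: parasites grown with compound for 72 h before DNA staining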; also: potency is read from the fitted curve at half-maximal effect
[9] = qHTS Assay for Lipid Storage Modulators (AID 1519; calls by dose curve); conditions: Drosophila S3 cells, BODIPY lipid droplet/cell ratio, laser cytometry, cells loaded with oleic acid
Summary of the method: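 Cells seeded at 5,000 per well were treated with compounds over a concentration series and loaded with oleic acid (400 uM, as added). Lipid droplet fluorescence (488 nm excitation, 500-530 nm channel) was read by laser-scanning cytometry and normalized to 20 uM Triacsin C.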

[10] = Cell Viability - LYMP2-010 (AID 981);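 also: cells exposed to compound for 24 hours at 37 °C; nearly all actives have a fitted effect of over 55% in size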; also: potency is read from the fitted curve at half-maximal effect
Summary of the method: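 This 24 hr viability screen uses LYMP2-010 lymphoblastoid cells, quantifies ATP via luciferase luminescence, and derives AC50 from Hill fits of qHTS concentration-response data.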

[11] = Cell Viability - LYMP2-012 (AID 982);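 also: cellular ATP by luciferase luminescence where a drop means cytotoxicity; cells exposed to compound for one day before reading; nearly all actives have a fitted effect of over 55% in size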; also: potency is read from the fitted curve at half-maximal effect
[12] = Cell Viability - LYMP2-014 (AID 983);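 also: cells exposed to compound for 24 h at 37 °C; nearly all actives have a fitted effect of over 50% in size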; also: potency is read from the fitted curve at half-maximal effect
Summary of the method: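 Quantitative HTS in lymphoblastoid cells: 24 hr compound exposure, then CellTiter-Glo ATP luminescence. Positive control was tetraoctylammonium bromide, 6.4pM to 92 uM.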

[13] = Cell Viability - LYMP2-018 (AID 985); also: nearly all actives have a fitted effect of over 50% in size; also: potency is read from the fitted curve at half-maximal effect
Summary of the method: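 In this qHTS viability assay, cells are treated for 24 hr and cellular ATP is quantified by luciferase-based luminescence, with tetraoctylammonium bromide as positive control.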

[14] = Cell Viability - LYMP2-020 (AID 986);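 also: cells exposed to compound for 24 h at 37 °C; nearly all actives have a fitted effect of over 55% in size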; also: potency is read from the fitted curve at half-maximal effect
Summary of the method: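 Cells at 2500 per well receive a 24 hr compound exposure at 37 C. Viability is measured as ATP-dependent luciferase luminescence, with AC50 modeled from qHTS concentration-response curves.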

[15] = Cell Viability - LYMP2-022 (AID 987); also: nearly all actives have a fitted effect of over 55% in size; also: potency is read from the fitted curve at half-maximal effect
Summary of the method: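 In this qHTS cytotoxicity screen, compound titrations were incubated 24 hr at 37 C with human lymphoblastoid cells in complete medium. Luciferase-based ATP luminescence provided the viability signal.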

[16] = Cell Viability - LYMP2-024 (AID 988); also: nearly all actives have a fitted effect of over 60% in size; also: potency is read from the fitted curve at half-maximal effect
Summary of the method: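 Cells at 2500 per well received compound for 24 hr after a 5 hr settling period. Viability was scored by CellTiter-Glo luminescence, with AC50 from Hill fits.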

[17] = Cell Viability - LYMP2-026 (AID 989);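 also: cells exposed to compound for 24 h at 37 °C; nearly all actives have a fitted effect of over 50% in size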; also: potency is read from the fitted curve at half-maximal effect
Summary of the method: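 Acute toxicity screen in complete culture medium, with 24 hr compound exposure at 37 C. Viability read as cellular ATP via luciferase reaction, with tetraoctylammonium bromide (6.4pM to 92 uM) as positive control.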

[18] = Cell Viability - LYMP1-002 - Assay at 40 hr (AID 994); also: nearly all actives have a fitted effect of over 60% in size; also: potency is read from the fitted curve at half-maximal effect
Summary of the method: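 Concentration-dependent ATP loss after 40 hr treatment at 37 C defined toxicity; AC50 values were obtained by fitting the standard Hill equation.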

[19] = Counterscreen for APE1 Inhibitors: Fluorescent Dye Displacement Validation Assay (AID 1707)
Summary of the method: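 Signal: ThO fluorescence (ex 480 nm/em 540 nm) on binding 50 nM dsDNA; displacement by test compound reduces it. Conditions: 250 nM dye, 50 mM Tris-HCl pH7.5, 2 mM MgCl2, 50mM NaCl, 0.01% Tween-20.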

[20] = measured here: cell count channel max response
[21] = measured here: lipid channel max response

COc1cc2ncnc(Nc3cccc(Cl)c3)c2cc1OC
outcome [1]: inactive
outcome [2]: inactive
outcome [3]: inactive
outcome [4]: inactive
Potency [5]: 8910 nM (active)
Potency [6]: 6310 nM (active)
Potency [7]: 2510 nM (active)
Potency [8]: 5620 nM (active)

N[C@@H](Cc1ccc(O)c(O)c1)C(=O)O
outcome [1]: inactive
outcome [2]: inactive
activity change, negative = inhibition ([9]; at 25.7 µM (top of the series)): -1.67% (inactive)
max response [9, 20]: -2.41%
max response [9, 21]: -4.9%

Cc1cc(NS(=O)(=O)c2ccc(N)cc2)no1
Potency [10]: inactive
Potency [11]: inactive
Potency [12]: inactive
Potency [13]: inactive
Potency [14]: inactive
Potency [15]: inactive
Potency [16]: inactive
Potency [17]: inactive
Potency [18]: inactive
activity change, negative = inhibition ([9]; at 25.7 µM (top of the series)): 0.06% (inactive)
activity change, negative = inhibition ([9]; at 57.5 µM (top of the series)): 10.1% (inactive)
max response [9, 20]: 8.41% and 20.8%
max response [9, 21]: 8.63% and 34.6%

CN(C)c1ccc(C(=C2C=CC(=[N+](C)C)C=C2)c2ccc(N(C)C)cc2)cc1
Potency [10]: 1260 nM (active)
Potency [11]: 1000 nM (active)
Potency [12]: 2000 nM (active)
Potency [13]: 2000 nM (active)
Potency [14]: 2000 nM (active)
Potency [15]: 794 nM (active)
Potency [16]: 2000 nM (active)
Potency [17]: 2510 nM (active)
Potency [18]: 3980 nM (active)

CC(C)(Sc1cc(C(C)(C)C)c(O)c(C(C)(C)C)c1)Sc1cc(C(C)(C)C)c(O)c(C(C)(C)C)c1
activity change, negative = inhibition ([9]; at 25.7 µM (top of the series)): -2.44% (inactive)
activity change, negative = inhibition ([9]; at 57.5 µM (top of the series)): 6.58% (inactive)
max response [9, 20]: 2.96% and 13.3%
max response [9, 21]: 1.97% and 25.1%

Cc1ncc([N+](=O)[O-])n1CCO
Potency [10]: inactive
Potency [11]: inactive
Potency [12]: inactive
Potency [13]: inactive
Potency [14]: inactive
Potency [15]: inactive
Potency [16]: inactive
Potency [17]: inactive
Potency [18]: inactive
activity change, negative = inhibition ([9]; at 57.5 µM (top of the series)): 8.03% (inactive)
max response [9, 20]: 17.2%
max response [9, 21]: 27.3%

Cc1ccc(S(=O)(=O)N[C@@H](Cc2ccccc2)C(=O)CCl)cc1
outcome [1]: inactive
outcome [2]: inactive
outcome [3]: inactive
outcome [19]: inactive
Potency [8]: inactive

Nc1ccc(S(=O)(=O)Nc2ccccn2)cc1
activity change, negative = inhibition ([9]; at 25.7 µM (top of the series)): -0.611% (inactive)
activity change, negative = inhibition ([9]; at 57.5 µM (top of the series)): 8.46% (inactive)
max response [9, 20]: -5.02% and 31.9%
max response [9, 21]: -4.54% and 46.5%

Cc1nnc(NS(=O)(=O)c2ccc(N)cc2)s1
Potency [10]: inactive
Potency [11]: inactive
Potency [12]: inactive
Potency [13]: inactive
Potency [14]: inactive
Potency [15]: inactive
Potency [16]: inactive
Potency [17]: inactive
Potency [18]: inactive
activity change, negative = inhibition ([9]; at 25.7 µM (top of the series)): 0.279% (inactive)
activity change, negative = inhibition ([9]; at 57.5 µM (top of the series)): 7.74% (inactive)
max response [9, 20]: -3.37% and -1.8%
max response [9, 21]: -7.15% and 7.76%

CC(=O)[C@H]1CC[C@H]2[C@@H]3CCC4=CC(=O)CC[C@]4(C)[C@H]3CC[C@]12C
outcome [1]: inactive
outcome [2]: inactive
activity change, negative = inhibition ([9]; at 57.5 µM (top of the series)): 1.11% (inactive)
max response [9, 20]: -15.2%
max response [9, 21]: -13.1%
outcome [3]: inactive
outcome [19]: inactive
outcome [4]: inactive

NC(=O)c1cccc(N)c1
outcome [1]: inactive
outcome [2]: inactive
activity change, negative = inhibition ([9]; at 57.5 µM (top of the series)): 7.95% (inactive)
max response [9, 20]: 35.3%
max response [9, 21]: 59.1%
outcome [3]: inactive
outcome [19]: inactive
outcome [4]: inactive
Potency [5]: inactive
Potency [6]: inactive
Potency [7]: inactive
Potency [8]: inactive

CCn1cc(C(=O)O)c(=O)c2cc(F)c(N3CCNCC3)cc21
activity change, negative = inhibition ([9]; at 25.7 µM (top of the series)): 0.231% (inactive)
activity change, negative = inhibition ([9]; at 57.5 µM (top of the series)): 8.94% (inactive)
max response [9, 20]: -2.5% and 14.7%
max response [9, 21]: -2.45% and 30%

COc1ncnc(NS(=O)(=O)c2ccc(N)cc2)c1OC
activity change, negative = inhibition ([9]; at 25.7 µM (top of the series)): -2.34% (inactive)
max response [9, 20]: -20.8%
max response [9, 21]: -23.2%
